{"source": "PubChem BioAssay (NCI)", "assay_in_all_cases": "NCI-60 one-dose screen, 48 h (100 = growth as untreated, 0 = no growth, -100 = all killed)", "conditions_in_all_cases": "10 µM unless noted", "key": {"SK-MEL-2 melanoma": {"test_system": "SK-MEL-2 melanoma"}, "EKVX NSCLC": {"test_system": "EKVX NSCLC"}, "SN12C renal": {"test_system": "SN12C renal"}, "UO-31 renal": {"test_system": "UO-31 renal"}, "TK-10 renal": {"test_system": "TK-10 renal"}, "ACHN renal": {"test_system": "ACHN renal"}, "CAKI-1 renal": {"test_system": "CAKI-1 renal"}, "A498 renal": {"test_system": "A498 renal"}, "CCRF-CEM leukemia": {"test_system": "CCRF-CEM leukemia"}, "MOLT-4 leukemia": {"test_system": "MOLT-4 leukemia"}, "SR leukemia": {"test_system": "SR leukemia"}, "RPMI-8226 leukemia": {"test_system": "RPMI-8226 leukemia"}, "OVCAR-8 ovarian": {"test_system": "OVCAR-8 ovarian"}, "OVCAR-5 ovarian": {"test_system": "OVCAR-5 ovarian"}, "OVCAR-4 ovarian": {"test_system": "OVCAR-4 ovarian"}, "SK-OV-3 ovarian": {"test_system": "SK-OV-3 ovarian"}, "IGROV1 ovarian": {"test_system": "IGROV1 ovarian"}, "OVCAR-3 ovarian": {"test_system": "OVCAR-3 ovarian"}, "HS 578T breast": {"test_system": "HS 578T breast"}, "NCI/ADR-RES ovarian": {"test_system": "NCI/ADR-RES ovarian"}}, "note": "About 83,000 compounds went through this panel and 20% of them were active in at least one assay; those are over-represented in the sample as a whole.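 Negative percent growth values reflect cell death: -40 means 40% of the cells present at the start died, and -100 means all died.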 Unmarked numbers belong to inactive results. The source made the active and inactive calls. The calls were made as follows: active = growth percent below 10; inactive = the rest.", "data": [{"smiles": "C/C(=N\\N=C1/C(=O)Nc2ccc(Cl)cc21)c1ccc2c(c1)Nc1ccccc1S2", "values": [{"measurement": "growth", "setting": "SK-MEL-2 melanoma", "value": "-13.6% (active)"}, {"measurement": "growth", "setting": "EKVX NSCLC", "value": 12.6, "unit": "%"}, {"measurement": "growth", "setting": "SN12C renal", "value": "-16.2% (active)"}, {"measurement": "growth", "setting": "UO-31 renal", "value": 18.2, "unit": "%"}, {"measurement": "growth", "setting": "TK-10 renal", "value": 22.4, "unit": "%"}, {"measurement": "growth", "setting": "ACHN renal", "value": "-3.77% (active)"}, {"measurement": "growth", "setting": "CAKI-1 renal", "value": "6.63% (active)"}, {"measurement": "growth", "setting": "A498 renal", "value": 23.7, "unit": "%"}, {"measurement": "growth", "setting": "CCRF-CEM leukemia", "value": "9.58% (active)"}, {"measurement": "growth", "setting": "MOLT-4 leukemia", "value": "-1.18% (active)"}, {"measurement": "growth", "setting": "SR leukemia", "value": 11.4, "unit": "%"}, {"measurement": "growth", "setting": "RPMI-8226 leukemia", "value": 10.8, "unit": "%"}, {"measurement": "growth", "setting": "OVCAR-8 ovarian", "value": "-15.6% (active)"}, {"measurement": "growth", "setting": "OVCAR-5 ovarian", "value": 15.8, "unit": "%"}, {"measurement": "growth", "setting": "OVCAR-4 ovarian", "value": 15.7, "unit": "%"}, {"measurement": "growth", "setting": "SK-OV-3 ovarian", "value": 50.4, "unit": "%"}, {"measurement": "growth", "setting": "IGROV1 ovarian", "value": "-8.9% (active)"}, {"measurement": "growth", "setting": "OVCAR-3 ovarian", "value": "-66.9% (active)"}, {"measurement": "growth", "setting": "HS 578T breast", "value": "9.82% (active)"}, {"measurement": "growth", "setting": "NCI/ADR-RES ovarian", "value": "-28.3% (active)"}]}, {"smiles": "Cc1sc2c(c1C)C(c1ccc(Cl)cc1)=N[C@@H](CC(=O)NCCCCCNC(=O)COc1ccc(C3CCC(=O)NC3=O)cc1)c1nnc(C)n1-2", "note": "(stereo not given in full)", "values": [{"measurement": "growth", "setting": "SK-MEL-2 melanoma", "value": 13.4, "unit": "%"}, {"measurement": "growth", "setting": "EKVX NSCLC", "value": 29.5, "unit": "%"}, {"measurement": "growth", "setting": "SN12C renal", "value": 18.7, "unit": "%"}, {"measurement": "growth", "setting": "UO-31 renal", "value": 27.8, "unit": "%"}, {"measurement": "growth", "setting": "TK-10 renal", "value": "5.57% (active)"}, {"measurement": "growth", "setting": "ACHN renal", "value": 44, "unit": "%"}, {"measurement": "growth", "setting": "CAKI-1 renal", "value": 16.4, "unit": "%"}, {"measurement": "growth", "setting": "A498 renal", "value": 48.4, "unit": "%"}, {"measurement": "growth", "setting": "CCRF-CEM leukemia", "value": 49.2, "unit": "%"}, {"measurement": "growth", "setting": "MOLT-4 leukemia", "value": 16.4, "unit": "%"}, {"measurement": "growth", "setting": "SR leukemia", "value": 37.5, "unit": "%"}, {"measurement": "growth", "setting": "RPMI-8226 leukemia", "value": "-3.88% (active)"}, {"measurement": "growth", "setting": "OVCAR-8 ovarian", "value": 16.2, "unit": "%"}, {"measurement": "growth", "setting": "OVCAR-5 ovarian", "value": 27.8, "unit": "%"}, {"measurement": "growth", "setting": "OVCAR-4 ovarian", "value": 22.8, "unit": "%"}, {"measurement": "growth", "setting": "SK-OV-3 ovarian", "value": "-16.9% (active)"}, {"measurement": "growth", "setting": "IGROV1 ovarian", "value": 21.8, "unit": "%"}, {"measurement": "growth", "setting": "OVCAR-3 ovarian", "value": 44.7, "unit": "%"}, {"measurement": "growth", "setting": "HS 578T breast", "value": 25, "unit": "%"}, {"measurement": "growth", "setting": "NCI/ADR-RES ovarian", "value": 97.3, "unit": "%"}]}, {"smiles": "COc1ccc2[nH]cc(-c3nc(N)nnc3-c3cn(C)c4ncccc34)c2c1", "values": [{"measurement": "growth", "setting": "SK-MEL-2 melanoma", "value": 49.4, "unit": "%"}, {"measurement": "growth", "setting": "EKVX NSCLC", "value": 63.7, "unit": "%"}, {"measurement": "growth", "setting": "SN12C renal", "value": 59.6, "unit": "%"}, {"measurement": "growth", "setting": "UO-31 renal", "value": 43.9, "unit": "%"}, {"measurement": "growth", "setting": "TK-10 renal", "value": 93.1, "unit": "%"}, {"measurement": "growth", "setting": "ACHN renal", "value": 67.3, "unit": "%"}, {"measurement": "growth", "setting": "CAKI-1 renal", "value": 38.8, "unit": "%"}, {"measurement": "growth", "setting": "A498 renal", "value": 104, "unit": "%"}, {"measurement": "growth", "setting": "CCRF-CEM leukemia", "value": 67.7, "unit": "%"}, {"measurement": "growth", "setting": "MOLT-4 leukemia", "value": 41.3, "unit": "%"}, {"measurement": "growth", "setting": "SR leukemia", "value": 33.5, "unit": "%"}, {"measurement": "growth", "setting": "RPMI-8226 leukemia", "value": 58.2, "unit": "%"}, {"measurement": "growth", "setting": "OVCAR-8 ovarian", "value": 64.4, "unit": "%"}, {"measurement": "growth", "setting": "OVCAR-5 ovarian", "value": 77.9, "unit": "%"}, {"measurement": "growth", "setting": "OVCAR-4 ovarian", "value": 78, "unit": "%"}, {"measurement": "growth", "setting": "SK-OV-3 ovarian", "value": 86.3, "unit": "%"}, {"measurement": "growth", "setting": "IGROV1 ovarian", "value": 32.9, "unit": "%"}, {"measurement": "growth", "setting": "OVCAR-3 ovarian", "value": 16.2, "unit": "%"}, {"measurement": "growth", "setting": "HS 578T breast", "value": 37.2, "unit": "%"}, {"measurement": "growth", "setting": "NCI/ADR-RES ovarian", "value": 99, "unit": "%"}]}]}
